Source: PubChem BioAssay AID504832 (National Center for Advancing Translational Sciences (NCATS), 2011)
Screen size: about 310,000 compounds; about 18,000 (5.8%) were called active. Roughly 22% stayed inconclusive and do not appear here. Shown is part of a subset that was picked to be rich in actives. A number with no mark means an inactive call. Calls follow the shape of the dose curve; as a rule, active = well fitted inhibition curve with a large enough effect; inconclusive = small, poorly fitted or top-dose-only effect, or another doubt; inactive = no such curve, though single readings can be large or run the other way.

experiment: Primary qHTS for delayed death inhibitors of the malarial parasite plastid, 48 hour incubation; conditions: P. falciparum luciferase growth in erythrocytes; series mostly up to 28.7 µM; activity change, negative = inhibition: at the top concentration
Procedure, shortened: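 Parasite viability was followed by luminescence of a genomically integrated firefly luciferase. Cultures held 0.1% parasitemia at 2% hematocrit (final), incubated under 5% CO2 at 37 C.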
% is scaled to controls: 0 for no effect and ±100 for the full control effect; potency is read from the fitted curve at half-maximal effect.

| Compound | activity change, negative = inhibition [%] | Potency |
| --- | --- | --- |
| Cc1ccc(S(=O)(=O)N(C)c2ccc(OCC(=O)OCC(=O)N(CC#N)c3ccccc3)cc2)cc1 | -18.1 |  |
| CCOCCn1c(-c2ccccc2)nc2ccccc21 | 0.39 |  |
| CC(C)(C)c1ccc(/C=C2\Oc3c(ccc(O)c3CN3CCN(CCO)CC3)C2=O)cc1 |  | 10.4 µM (active) |
| Cc1ccc(CN2CCCC(C(=O)c3ccc4c(c3)OCO4)C2)cc1C (stereo not given) | 2.04 |  |
| COC(=O)c1c(NC(=O)C(=O)N2CCCCC2)sc2c1CC(C)(C)OC2 | -25.4 |  |
| OCCNc1nc2ccccc2n1-c1ncnc2sc3c(c12)CCC3 |  | 6.57 µM (active) |
| Cn1c(-c2ccc(F)cc2)cnc1SCC(=O)NCc1ccco1 | -15.9 |  |
| CCN(CC)S(=O)(=O)c1ccc(N2CC(C(=O)NCc3cccnc3)CC2=O)cc1 (stereo not given) | -16.4 |  |
| O=C1COc2ccc(S(=O)(=O)NCCc3ccc(Cl)cc3)cc2N1 | -15.4 |  |
| CC(C)Cn1c(N)c(C(=O)COC(=O)C2CCCN2C(=O)c2cccs2)c(=O)n(C)c1=O (stereo not given) | 8.16 |  |
| O=C(NCCCN1CCOCC1)C1CCCN(S(=O)(=O)N2CCCCC2)C1 (stereo not given) | 22.9 |  |
| Cc1ccc(OCC(=O)NC(C)c2ccccc2)cc1C (stereo not given) | -4.35 |  |
| CCc1noc(C)c1C(=O)NNC(=O)c1ccc(F)cc1 | -2.99 |  |
| CC(=O)N1CCN(CC(C)(C)NS(=O)(=O)c2ccc(C)cc2)CC1 | 6.55 |  |
| O=C(c1ccc(Cl)cc1)N1N=C(c2ccccn2)CC1(O)C(F)(F)F (stereo not given) |  | 4.65 µM (active) |
| CC(=O)N1CCCc2cc(S(=O)(=O)N3CCCC(C(=O)N4CCN(c5cccc(Cl)c5)CC4)C3)ccc21 (stereo not given) |  | 4.15 µM (active) |
| CC(=O)Nc1ccc(NC(=O)CSc2nnc(C3CC3)n2-c2ccccc2)cc1 | -3.28 |  |
| O=C(c1ccccc1)N1N=C(c2ccccc2O)CC1c1ccc(Br)cc1 (stereo not given) |  | 3.7 µM (active) |
| CC(C)CCNC(=O)c1ccc2c(Cl)c3c(nc2c1)CCC3 | 50.2 |  |
| Cc1nn(-c2ccccc2)c(C)c1NC(=O)CCl |  | 4.65 µM (active) |
| O=C(NC1CCCC1)C(c1ccco1)N(C(=O)c1csnn1)c1ccccc1 (stereo not given) | 27.1 |  |
| COc1cc2c(cc1NC(=O)CN1CCN(S(=O)(=O)c3ccc(F)cc3)CC1)oc1ccccc12 |  | 10.4 µM (active) |
| CC1(C)c2[nH]c3ccccc3c2C[C@H]2C(=O)N(N)CC(=O)N21 | 34.8 |  |
| Cc1nc(-c2ccc(F)cc2)c(CC(=O)N2CCN(S(=O)(=O)c3ccc(F)cc3)CC2)s1 | -11.8 |  |
| CCCS(=O)(=O)Nc1ccc(-c2cn3c(n2)SCC3)cc1 | 24 |  |

| Compound | activity change, negative = inhibition [%] | Potency |
| --- | --- | --- |
| Cc1ccc(C)c(C(C)NC(=O)C2CCCO2)c1 (stereo not given) | -1.62 |  |
| Cc1cccc(C)c1NC(=O)CSc1nnc(-c2ccccc2)n1Cc1ccc2c(c1)OCO2 | -15.3 |  |
| O=C(Cc1ccccc1)Nc1ccc(NC(=O)c2cccnc2)cc1 | 20 |  |
| COc1ccc(C2=NN(C(C)=O)C(c3ccccc3)C2)cc1 (stereo not given) | 23 |  |
| CC(C)c1ccc(Cc2nnc(NCCCO)[nH]c2=O)cc1 | -16.3 |  |
| CCOc1ccccc1NS(=O)(=O)c1c[nH]c(C(=O)OC)c1 | 49.8 |  |
| COCCC(=O)N1CCC(Oc2ccc(C(=O)NCc3ccon3)cc2)CC1 | 6.27 |  |
| COc1ccc(NC(=O)CN(C)C(=O)c2ccc(NC3CC3)c([N+](=O)[O-])c2)cc1 | -29.9 |  |
| CCc1ccc(-c2cc(C(=O)NN3CCN(C)CC3)c3ccccc3n2)cc1 | -61.6 |  |
| CN1CCN(CCCNC(=O)c2ccc(/C=C3\Oc4ccccc4N(Cc4ccc(Cl)cc4)C3=O)cc2)CC1 |  | 1.65 µM (active) |
| COc1cc(/C=N/NC(=O)c2ccoc2C)ccc1OCCN1CCCCC1 | -9.35 |  |
| O=C(Nc1ccccc1N1CCCC1)c1ccc2ccccc2c1 | 10 |  |
| Cc1nnc(SCC(=O)N2CCc3ccccc3C2)s1 | 16.2 |  |
| COc1ccc(NC(=S)NCc2cccs2)c(OC)c1 | -9.21 |  |
| O=C(NC(=S)Nc1ccc(Cl)cc1Cl)C1CC1 | 24.5 |  |
| Cc1cc(Cl)ccc1OCCCC(=O)Nc1cccc(-n2cnnn2)c1 | -3.27 |  |
| COc1ccc(N2CC(NS(=O)(=O)c3ccc4ccccc4c3)CC2=O)cc1 (stereo not given) | 9.04 |  |
| CCCc1cc(=O)oc2c(C)c(OCC(=O)N3CCC(C(=O)O)CC3)ccc12 | 1.02 |  |
| Cc1ccsc1C(=O)NCCc1ccco1 | 314 |  |
| COc1ccc(/C=C(\NC(=O)c2ccccc2)C(=O)NCCN2CCOCC2)cc1OC | 3.72 |  |
| COCCNC(=S)N(Cc1cccnc1)Cc1ccc(OC)c(OC)c1 | -3.14 |  |
| CC(C)Cc1nc(Nc2ccc(S(=O)(=O)N3CCCC3)cc2)c2nnn(Cc3ccccc3)c2n1 |  | 4.65 µM (active) |
| CC(NC(=O)CN(C)S(=O)(=O)c1ccc(F)cc1)C1CC2CCC1C2 (stereo not given) | -23.8 |  |
| CC(C)N(C(=O)COC(=O)c1ccccc1C(=O)N1CCN(c2ccc(F)cc2)CC1)C(C)C | -3.05 |  |
| S=C(Nc1ccc(Cl)cc1Cl)N1CCCC1 | 54.8 |  |
